Test results from ChEMBL document CHEMBL3988442, “University of Dundee, Small-Polar-MMV Screening Library” (2021).

Legend:
[1] = biological target: T1, Aspartate--tRNA(Asp/Asn) ligase (Mycobacterium tuberculosis (strain ATCC 25618 / H37Rv)) (UniProt P9WFW3); test: Assay for Asp RNA synthetase-1 from Mycobacterium tuberculosis; format: functional; parameters: scale not given: direction of the effect not stated beside the values; conditions: 30 µM; also: in the data most compounds retested in dose-response had high values
T1 sequence (whole entry): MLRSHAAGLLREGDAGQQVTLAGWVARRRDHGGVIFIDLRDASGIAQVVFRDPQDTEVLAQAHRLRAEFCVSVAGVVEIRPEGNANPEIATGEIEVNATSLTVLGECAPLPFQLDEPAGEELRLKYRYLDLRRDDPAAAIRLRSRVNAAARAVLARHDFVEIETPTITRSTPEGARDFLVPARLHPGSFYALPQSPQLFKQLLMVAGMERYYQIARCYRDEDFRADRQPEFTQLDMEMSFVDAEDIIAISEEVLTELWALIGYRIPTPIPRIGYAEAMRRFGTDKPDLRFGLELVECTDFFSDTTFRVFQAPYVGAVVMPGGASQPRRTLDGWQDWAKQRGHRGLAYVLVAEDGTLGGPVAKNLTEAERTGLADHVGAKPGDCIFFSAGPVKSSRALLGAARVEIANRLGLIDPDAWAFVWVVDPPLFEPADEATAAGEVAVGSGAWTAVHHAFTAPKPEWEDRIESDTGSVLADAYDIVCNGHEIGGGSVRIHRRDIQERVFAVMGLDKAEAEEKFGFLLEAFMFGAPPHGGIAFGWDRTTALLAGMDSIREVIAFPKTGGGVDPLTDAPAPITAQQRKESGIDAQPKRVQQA

[2] = biological target: Shiga toxin 2 (Escherichia coli O157:H7) (UniProt P09385+P09386); test: E. coli 0.157:H7 Shiga Toxin SOP - stx2 screening assay; format: functional; parameters: scale not given: direction of the effect not stated beside the values; conditions: 30 µM

SMILES	Percent Effect [1] [%]	Percent Effect [2] [%]
CC(C)C(=O)N1CCC2(CCCN(CCOc3ccccc3)C2)C1 (centres undefined)	2.32	10.8
Cc1nccn1C1CCCN(C(=O)c2cc3ccccc3[nH]2)C1 (centres undefined)	0.714	0.146
CC(=O)N1CC(=O)N(c2ccccc2)CC12CCN(CC1CC1)C2 (centres undefined)	13.8	-1.67
NS(=O)(=O)CCNC(=O)c1ccc(-c2ccc(F)cc2)cc1F	16.3	-53.6
O=C([C@H]1C[C@H]2OCC[C@H]2N(C(=O)C2CCOCC2)C1)N1CCCCO1	0.757	-26.6
COc1cc(C(=O)Nc2nc(C)no2)ccc1C	-0.143	-2.1
COCCN1C(=O)C[C@@H]2[C@H]1CCN2C(=O)COc1ccccc1	-2.36	-1.37
CCc1nnc2n1CCN(C(=O)Cc1csc(-c3ccco3)n1)C2	-2.26	-3.06
O=C(c1ccsc1)N1CCc2c(COCc3ccncc3)cncc2C1	-1.03	-68.5
Cc1noc(NC(=O)c2ccc(C)c(F)c2)n1	-11.1	-3.27
NC(=O)C1CCN(C(=O)Cn2nc(-c3ccccc3)oc2=O)C1 (centres undefined)	7.46	-67.9
CC(C)c1cc(C(=O)N(C)Cc2cccc3ncccc23)n(C)n1	-4.72	-15
c1ccc(CN2CCN(Cc3cscn3)CC2)cc1	-2.48	3.98
Cc1nc(CN2CCCC(N(C)Cc3c(C)noc3C)C2)no1 (centres undefined)	-5.45	18.6
CCn1cnnc1CNC(=O)N1CCC(C(=O)NC)CC1	-8.1	-16.1
COc1ncccc1CNC(=O)c1cccnc1O	-1.39	-17.1
Cc1noc(C2CCN(C(=O)c3ccc(NC4CC4)nc3)CC2)n1	1.21	-7.73
CN(c1ccc(C(=O)NCCCN2CCOCC2)c(Cl)c1)S(C)(=O)=O	-4.13	-32.5
CN(CC1CN(Cc2cn3ccsc3n2)CCO1)c1cccnn1 (centres undefined)	-3.78	-9.36
CCn1ccnc1CN1CCN(CC(=O)NC(=O)NC2CC2)CC1	-2.79	24.4
Cc1ccc(-c2nc(CN3CCOC(c4ccccc4)C3)cs2)o1 (centres undefined)	-0.792	13
Cc1ncnc2c1CCN(Cc1ccccn1)CC2	1.8	-19.4
CC(C)c1csc(C2CCCN(C(=O)Cn3ccccc3=O)C2)n1 (centres undefined)	-3.63	-29.5
Cc1csc(N2CCN(CC(=O)Nc3c(C)n[nH]c3C)CC2C)n1 (centres undefined)	2.07	17.4
CCNC(=O)c1nnc2ccc(N3CCOCC3)cc2n1	0.9	-20.2
CCN(Cc1nc2c(cnn2C)c(=O)[nH]1)Cc1cccs1	-1.27	5.32

SMILES	Percent Effect [1] [%]	Percent Effect [2] [%]
Cc1ncsc1C(=O)N(C)Cc1cccc(Cl)c1	-1.26	17.9
COc1cc(C)sc1C(=O)N1CCC(Nc2cccnc2)CC1	-3.37	-50.2
CC(C)(C)c1n[nH]c(C2CN(C(=O)CCC3CC3)CCO2)n1 (centres undefined)	-3.75	11.1
Cc1noc2ncc(C(=O)N3CCCC3c3ccncc3)cc12 (centres undefined)	-7.22	-37.9
CS(=O)(=O)N1CC[C@H]2C[C@@H](C(=O)N3CCOCC3)O[C@@H]2C1	2.65	5.94
CCn1cnnc1CNC(=O)CCC(=O)c1ccc2c(c1)OCCO2	4.55	13.7
COc1ccc(CNC2CCCN(Cc3noc(C)n3)C2)cc1F (centres undefined)	1.37	6.55
O=S(=O)(c1cccs1)N1CCCn2cnc(CN3CCCC3)c2C1	6.2	-4.47
Cc1nn(C)c(C)c1C(=O)N1CCOCC1CC(=O)c1ccco1 (centres undefined)	1.17	-5.88
c1ccc2oc(N3CCCCC3Cn3cncn3)nc2c1 (centres undefined)	-2.88	-18.7
COc1ccc(CN2CCc3ncnc(C4CCOC4)c3CC2)cc1 (centres undefined)	-0.146	-53.7
CC(C)CN1CCC2(CCN(C(=O)c3ccc(F)cc3)CC2)C1=O	-3.41	-8.12
CCN1CC(C(=O)NC(C)(C)CNC(=O)OC(C)(C)C)CC1=O (centres undefined)	4.36	15.4
CCN(CC)c1ccc(NS(=O)(=O)c2cncc(F)c2)cn1	1.66	-27.3
CC(=O)N(Cc1noc(C)n1)C1CCN(Cc2ccncc2Cl)C1 (centres undefined)	1.27	-3.88
O=C(NCc1ccco1)[C@H]1C[C@H]2OCC[C@H]2N(C(=O)c2ccco2)C1	3.58	6.55
CNc1nc2c(s1)C(c1c(Cl)cccc1Cl)CC(=O)N2 (centres undefined)	50.9	5.63
CCN(CC)C(=O)c1nnn(Cc2ccccc2)c1OC	0.348	3.85
CC(C)c1cc(C(F)(F)F)n2nc(CCC(=O)O)nc2n1	-1.46	52.4
CCCN1CCN(C(=O)c2scnc2C)CC1	-0.389	5.75
Cc1nc(CN2CCCC(N(C)CCc3ccncc3)C2)no1 (centres undefined)	0.35	22.9
CN(Cc1ccco1)[C@@H]1CN(C(=O)c2ccnnc2)C[C@@H]2CCCO[C@@H]21	-5.22	-5.91
CCn1cnnc1CNC(=O)N1CCN(c2nc(C)c(C)s2)CC1	-5.01	-22.1
CNS(=O)(=O)c1cccc(CNc2cc(C(F)(F)F)ccn2)c1	-2.24	27.2
Cc1cc(N(C)Cc2noc(C)n2)n2nc(C)c(C)c2n1	-0.251	-8.78
CCc1ccccc1-n1nnc(C(=O)O)c1-c1ccccn1	6.47	-3.21

SMILES	Percent Effect [1] [%]	Percent Effect [2] [%]
COCc1cncc2c1CCN(C(=O)c1ccc(C)o1)C2	8.15	-6.15
COc1c(CNCc2ccc(CN(C)C)cc2)c(C(C)C)nn1C	0.7	16.1
CC(Cn1cccn1)NC(=O)N1CCN(Cc2cccnc2)CC1 (centres undefined)	0.625	-18.1
Cc1nc(C)n(CC2CCCCN2CC(=O)NC2CCOCC2)n1 (centres undefined)	-4.37	-17.4
CN1CCC(c2ncc3c(n2)CCN(C(=O)CC2C=CCC2)C3)CC1 (centres undefined)	0.956	-1.54
O=C(Cc1ccc2c(c1)OCCO2)NCCc1nnc2n1CCC2	6.11	15.8
Cc1cnn(CC2CCCN2Cc2cc(=O)n3cccc(C)c3n2)c1 (centres undefined)	3.68	8
Cc1nn(C)c(Cl)c1CNCc1ccc(OCC(N)=O)cc1	-2.25	-17.5
Nc1nc(CN2CCCC(Cn3cncn3)C2)nc2ccccc12 (centres undefined)	0.466	-13.2
CN(Cc1cccnc1)CC1CCCN1c1cccnn1 (centres undefined)	1.15	6
CCc1n[nH]c(C2CN(Cc3nccn3CC)CCO2)n1 (centres undefined)	1.7	-10.4
Cc1cnn(C(C)C2CC2)c1NC(=O)c1ccncc1 (centres undefined)	4.07	1.34
O=S(=O)(NCC1CCOc2ccccc2C1)N1CCOCC1 (centres undefined)	6.99	-16
Cc1ncc(CNC(=O)CCc2cccc(F)c2)c(C2CCCN2C)n1 (centres undefined)	1.77	-9.03
CCc1nc(C)ncc1C(=O)N1CCCC(n2nc(C)nc2C)C1 (centres undefined)	-3.03	0.321
Cc1ccc(CN2C[C@@H]3COC[C@H](C(=O)N4CCCCO4)[C@@H]3C2)o1	1.57	-5.34
c1cnn(CCN2CCOC(Cn3cncn3)C2)c1 (centres undefined)	0.685	-9.56
COc1cccc(CN2CCCCCC2c2cccc(C)c2)c1O (centres undefined)	-0.481	-68.7
COCCN1C[C@H]2[C@@H](C1)N(Cc1ccc(C)o1)CC[C@H]2OC	-3.26	-28.9
Cn1c(CN2CCN(CC3CC3)CC2)nnc1C1CCC1	8.05	-37.5
OCC1CCCN1c1cc(N2CCC(OC3CCCC3)CC2)ncn1 (centres undefined)	-1.79	7.55
CN(C)CC(=O)N1CCC2(CC1)COC(COc1ccccn1)C2 (centres undefined)	2.27	-20.6
c1cncc(-c2nccc(CN3CCCC3)n2)c1	2.87	-20.7
N#Cc1cc(NS(=O)(=O)c2ccc(C(=O)O)cc2F)ccc1F	2.89	9.05
CCC(CC)C(CNC(=O)Nc1ccc(C)cc1)N1CCOCC1 (centres undefined)	-1.91	-3.64
CC(C)(C(=O)NCC(N)=O)c1ccccc1F	-1.56	-19.3

SMILES	Percent Effect [1] [%]	Percent Effect [2] [%]
CN1CCc2c(C#N)c(NCCCN3CCOCC3)n3cnnc3c2C1	5.9	5.95
CCn1nc2c(cc1=O)CN(Cc1nc(-c3ccccn3)no1)CC2	29	-43.5
O=C(NCc1cnc2n1CCN(c1ncc(F)cn1)CC2)C1CCC1	-2.16	3.59
CNc1ccc(CC2CCCN(C(=O)c3cncnc3C)C2)nn1 (centres undefined)	0.485	29.8
CN1C(=O)C[C@@H]2[C@@H]1CCN2S(=O)(=O)Cc1ccccc1	-2.58	-4.62
CC(=O)N1CCCC1C(=O)NCCOc1cc(C)cc(C)c1 (centres undefined)	-2.19	9.04
CC(=O)N1CCOCC2(CN(Cc3ccc(C)o3)CCO2)C1 (centres undefined)	1.57	-4.76
Cc1cccc(N2Cc3nc(=O)[nH]n3C2=O)c1	-3.43	-54.1
O=C(C1CCC1)N1CCN(C(=O)c2cnccn2)[C@H]2CS(=O)(=O)C[C@H]21	-2.93	-12.2
CN(Cc1ccccn1)C1COC2(CCN(Cc3nccs3)CC2)C1 (centres undefined)	-4.31	-5.28
Cc1nn(C)c(N(C)C)c1CNC1CCc2c(F)cccc21 (centres undefined)	-3.35	33.1
Cc1cc(NC(=O)NCCc2cccs2)n(C)n1	1.39	-38.4
CC(C)c1cc(N2CCN(c3ccc(O)cc3)CC2)n2nccc2n1	-1.38	15
CN(Cc1ccc(F)cc1)C(=O)NCc1nnc2n1CCCCC2	-5.74	-16.9
Cc1cc(NC(=O)CCc2ccsc2)n(C)n1	1.87	-17.7
Cc1noc([C@@H]2CC[C@@H]3[C@@H](CCN3S(=O)(=O)c3cccnc3)O2)n1	0.127	-18.4
CC1CCCN(C(=O)CCc2cccnc2)C1 (centres undefined)	-4.28	-0.0678
Cc1occc1C(=O)N1CCC2(CC1)NC(=O)CC2c1cnn(C)c1 (centres undefined)	-0.199	-2.15
CC(NC(=O)N(C)Cc1ccsc1)c1ccc2c(c1)OCO2 (centres undefined)	1.79	28.8
CN(Cc1ccncc1)C(=O)Nc1cnn(CC2CCCO2)c1 (centres undefined)	2.49	-5.44
CC(C)(C)c1nnc(CN2CCn3c(nnc3C3CC3)C2)o1	8.8	-5.14
Cc1cc(N2CCC(N(C)C(=O)c3ccccc3)CC2)nc(C)n1	-5.32	-9.61
COc1cccc(CNc2nc(O)cc(C3CC(=O)N(C)C3)n2)c1 (centres undefined)	4.42	12.2
CCS(=O)(=O)Nc1ccn(Cc2cccc(Cl)c2)n1	4.7	-12.9
